One assay has as its system CRL-7250. Nature of the assay: Cytotoxic Profiling of Annotated Libraries Using Quantitative High-Throughput Screening (AID 1296008). On max response: on the % scale 0 is the no-effect control and ±100 the full control effect. Particulars: Five cell lines viability, CellTiter-Glo ATP luminescence, 48-72 h; max response: hits give low values. The method in brief:
(§1)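 Compounds were pin-transferred onto cells and incubated 48 or 72 hr at 37 degree Celsius, 95% humidity. CellTiter-Glo was added, plates sat 10 min at room temperature, then ATP-coupled luminescence was imaged as the viability read-out.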
For orientation: In ATP-based viability assays light output follows the ATP content of the culture.

A further assay has as its system HEK293. Described as above. Particulars: Five cell lines viability, CellTiter-Glo ATP luminescence, 48-72 h; max response: hits give low values. The method in brief: as §1
Another assay deals with PC26. Nature of the assay: qHTS profiling for inhibitors of Plasmodium falciparum proliferation (AID 504749). Particulars: P. falciparum in erythrocytes, SYBR Green DNA, 72 h; series mostly up to 28.7 µM. The method in brief: (§2)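 P. falciparum-infected erythrocytes (0.3% parasitemia, 2.5% hematocrit final) were exposed to compounds for 72 h at 37 C in 5% CO2, then lysed with SYBR Green buffer overnight at room temperature; parasite DNA fluorescence was normalized to artemisinin and DMSO controls.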
(In general: In qHTS, concentration-response curves come from the screen itself.)

The next assay relates to PC49. The assay is described as above. Particulars: P. falciparum in erythrocytes, SYBR Green DNA, 72 h; series mostly up to 28.7 µM. The method in brief:
as §2

In another assay the test system is TAB113. Described as above. As to conditions: P. falciparum in erythrocytes, SYBR Green DNA, 72 h; series mostly up to 28.7 µM. The method in brief:
as §2

The test system of a further assay is W2. The description is as above. As to conditions: P. falciparum in erythrocytes, SYBR Green DNA, 72 h; series mostly up to 28.7 µM. The method in brief: as §2
Another assay has as its system PC15. The description is as above. As to conditions: P. falciparum in erythrocytes, SYBR Green DNA, 72 h; series mostly up to 28.7 µM. The method in brief: as §2
In a further assay the test system is SC27B. The assay is described as above. Particulars: P. falciparum in erythrocytes, SYBR Green DNA, 72 h; series mostly up to 28.7 µM. The method in brief:
as §2

Another assay deals with TAB109. The description is as above. Particulars: P. falciparum in erythrocytes, SYBR Green DNA, 72 h; series mostly up to 28.7 µM. The method in brief:
as §2

In another assay the test system is TAB165. Described as above. Particulars: P. falciparum in erythrocytes, SYBR Green DNA, 72 h; series mostly up to 28.7 µM. The method in brief: as §2

Values joined by “and” are separate entries in the source; they are usually repeats but may differ in a detail not shown here. Equal values may be shown once. Results filed as inconclusive are left out. Where a structure was tested more than once in an assay, its records may differ in their call. Values without a mark were called inactive. Active and inactive are the calls of the source. The call rests on the fitted dose curve; in most records, active means well fitted inhibition curve with a large enough effect; inconclusive means small, poorly fitted or top-dose-only effect; inactive means flat fitted curve, though single readings scatter.
Further: nearly all actives have a fitted effect of over 60% in size.
Potency means the concentration at half of the fitted maximal effect.

As to `O=C(C=Cc1c(C(=O)O)[nH]c2cc(Cl)cc(Cl)c12)Nc1ccccc1`, the outcome with CRL-7250 and in the assay with HEK293 was inactive.
Consider `COc1cc(Nc2ncc(F)c(Nc3ccc4c(n3)N(COP(=O)(O)O)C(=O)C(C)(C)O4)n2)cc(OC)c1OC`, for which the Potency is 1.48 µM (active) and 3.66 µM (active) in the assay on CRL-7250; 3.72 µM (active) and 7.31 µM (active) with HEK293.
Turning to `CCc1cc2c(cc1N1CCC(N3CCOCC3)CC1)C(C)(C)c1[nH]c3cc(C#N)ccc3c1C2=O`, the max response is -36.8% and 0.704% with CRL-7250; -78.7% with HEK293. In addition, the Potency in the assay with HEK293 is 3.17 µM (active).
Consider `O=C(C=Cc1cccnc1)NCCCCC1CCN(C(=O)c2ccccc2)CC1`, for which the Potency is 74.3 nM (active) with CRL-7250 and 0.0074 µM (active) in the assay with HEK293.
As for `CC(C)(C)c1cc(C(C)(C)C)c(NC(=O)c2c[nH]c3ccccc3c2=O)cc1O`, the result in the assay with CRL-7250 and with HEK293 was inactive.
On to `CN(C)c1nc(Cc2ccc(NC(=O)c3ccc4ccccc4c3)cc2)nc(Cl)c1CC(=O)O`, for which the max response in the assay with CRL-7250 is 0.957% and -5.82%; in the assay with HEK293, -6.45%. Moreover, the call with HEK293 was inactive.
On to `Cc1ccc(CN2CCNCC2)cc1NC(=O)CNc1ccc(F)c(F)c1`, for which the compound was classed as inactive in the assay on CRL-7250. Besides, in the assay on HEK293, the max response was -5.99% and the compound was called inactive.
`CC(=O)SC[C@@H](C)C(=O)N1CCC[C@H]1C(=O)N[C@@H](Cc1ccccc1)C(=O)O`: the max response with CRL-7250 was 1.31%. For the same compound, in the assay on HEK293, the result was inactive.
As to `COc1cc2c(Nc3ccc(NC(=O)c4ccccc4)cc3)ncnc2cc1OCCCN1CCOCC1`, the max response in the assay on CRL-7250 is 5%. Besides, in the assay on HEK293, the Potency is 23.1 µM (active) and the max response was -7.34%.
In the case of `Nc1ncnc2c1c(-c1cnc3[nH]ccc3c1)nn2C1CCCC1`, the Potency in the assay with CRL-7250 is 118 nM (active) and 920 nM (active); in the assay on HEK293, 1.48 µM (active) and 2.59 µM (active).
`Cc1c(Cn2c(C)nc3c(C(=O)O)cc(N4CCOCC4)cc32)cccc1C(F)(F)F`: the results for the max response in the assay on CRL-7250 and with HEK293 were -5.25% and -8.46%, respectively. The outcome in the assay on HEK293 was inactive.
In the case of `CC(C)c1cc(C(=O)N2Cc3ccc(CN4CCN(C)CC4)cc3C2)c(O)cc1O`, the Potency in the assay on CRL-7250 is 935 nM (active); in the assay on HEK293 it was 105 nM (active) and 58 nM (active).
As for `COc1ccc2c(c1)CC[C@@H](CN(C)CC(=O)O)[C@H]2c1ccccc1`, the max response with CRL-7250 is -2.88%; in the assay with HEK293 it was 2.06%. Also, the Potency with HEK293 was 2.64 µM (active).
As for `Cc1cc(Nc2ncnc3ccc(-c4ccc(CNCCS(C)(=O)=O)o4)cc23)ccc1Oc1ccn2ncnc2c1`, the Potency was 3.32 µM (active) and 23.1 µM (active) in the assay on CRL-7250; 4.18 µM (active) with HEK293. In the assay on HEK293, the max response was -117%.
As to `Nc1ncnc2c1c(-c1cccc(OCc3ccccc3)c1)cn2C1CC(CN2CCCC2)C1` (centres undefined), in the assay on HEK293, the Potency is 13.2 µM (active) and 5.17 µM (active).
As for `CN1CCN(c2ccc3nc(-c4c(N)c5c(F)cccc5[nH]c4=O)[nH]c3c2)CC1`, the Potency in the assay with HEK293 is 1.66 µM (active).
For `CC(C)(C)NC(=O)[C@H]1CN(Cc2cccnc2)CCN1C[C@@H](O)C[C@@H](Cc1ccccc1)C(=O)N[C@H]1c2ccccc2C[C@H]1O`, the Potency is 8490 nM (active) in the assay on PC26, 11200 nM (active) in the assay with TAB113 and 6010 nM (active) with W2. The Potency result with PC49 is “inactive”.
Consider `C=CC(=O)Nc1cc2c(Nc3ccc(F)c(Cl)c3)ncnc2cc1C#CC(C)(C)N1CCN(C)CC1`, for which, in the assay with HEK293, the Potency is 2.96 µM (active).
On the same count and under the same terms, next, `O=c1[nH]nc(Sc2ncc([N+](=O)[O-])s2)n1-c1ccc2c(c1)OCCO2`: 9.35 µM (active).
The same measure, in the same setting: next, `Cn1cncc1[C@@](N)(c1ccc(Cl)cc1)c1ccc2c(c1)c(-c1cccc(Cl)c1)cc(=O)n2C`: 0.148 µM (active).
As to `CN(c1ncccc1CNc1nc(Nc2ccc3c(c2)CC(=O)N3)ncc1C(F)(F)F)S(C)(=O)=O`, in the assay on HEK293, the Potency is 3.72 µM (active).
With `CC[C@H]1CN2CCc3cc(OC)c(OC)cc3[C@H]2C[C@@H]1C[C@@H]1NCCc2cc(OC)c(OC)cc21`, the Potency with PC15 is 282 nM (active); in the assay on PC26, 601 nM (active); in the assay with PC49, 141 nM (active); in the assay with SC27B, 398 nM (active); in the assay on TAB109, 251 nM (active); in the assay on TAB113, 316 nM (active). The Potency in the assay with TAB165 is 316 nM (active); in the assay on W2 it was 151 nM (active).
As to `O=C(O)c1ccc2cc(-c3ccc(O)c(C45CC6CC(CC(C6)C4)C5)c3)ccc2c1`, the Potency in the assay on HEK293 is 1.87 µM (active).
Turning to `Cc1c(NC(=O)OC[C@@H]2COCCN2)cn2ncnc(Nc3ccc4c(cnn4Cc4cccc(F)c4)c3)c12`, the Potency with HEK293 was 14.8 µM (active) and 23.1 µM (active).
With `COC(=O)C1=C(C)NC(C)=C(C(=O)OCCN2CCN(C(c3ccccc3)c3ccccc3)CC2)C1c1cccc([N+](=O)[O-])c1` (centres undefined), the Potency in the assay on PC15 is 10000 nM (active); in the assay on PC26, 1900 nM (active); in the assay with PC49, 5010 nM (active); in the assay with SC27B, 2240 nM (active); with TAB109, 3550 nM (active); in the assay with TAB113, 2000 nM (active). In addition, the Potency is 2240 nM (active) in the assay with TAB165, 1350 nM (active) in the assay with W2 and 11.9 µM (active) in the assay on HEK293.
As for `Cc1cc(CN2CCN(c3c(Br)cnc4nc(-c5ccc(N6CCN(C)CC6)cc5)[nH]c34)CC2)no1`, in the assay on HEK293, the Potency is 23.5 µM (active) and 9.2 µM (active).
As for `COc1cc(OC2CCN(C)CC2)ccc1Nc1ncc2c(n1)n(C1CCCC1)c(=O)n2C`, in the assay on HEK293, the Potency is 3.72 µM (active).
Same read-out and setting: next, `Cc1coc2c1C(=O)C(=O)c1c-2ccc2c1CCCC2(C)C`: 9.2 µM (active).
With `CCCCc1nc2cc(C=CC(=O)NO)ccc2n1CCN(CC)CC`, the Potency in the assay with HEK293 was 3.72 µM (active).
As to `Cc1cc(Nc2cc(NC(=O)c3c(Cl)cccc3Cl)ccn2)nc(N)n1`, the Potency in the assay with HEK293 was 0.935 µM (active).
`C[C@]1(CO)CN(c2cc(C(=O)Nc3ccc4c(c3)-c3c(c(C(N)=O)nn3-c3ccc(F)cc3)CC4)c(Cl)cn2)C[C@@]1(C)CO`: in the assay on HEK293, the Potency is 4.69 µM (active) and 9.2 µM (active).
On to `C=CC(=O)Nc1cc2c(Nc3ccc(F)c(Cl)c3)ncnc2cc1OCCCN1CCOCC1`, for which, in the assay on HEK293, the Potency is 7.5 µM (active).
Same read-out and setting: next, `COC(=O)Nc1nc2ccc(C(=O)c3ccc(F)cc3)cc2[nH]1`: 590 nM (active) and 820 nM (active); `COCCn1c2c([n+](Cc3cnccn3)c1C)C(=O)c1ccccc1C2=O`: 0.0166 µM (active).
Take `Cc1cnc(-c2cnc(NCCNc3ccc(C#N)cn3)nc2-c2ccc(Cl)cc2Cl)[nH]1`: the max response in the assay on HEK293 was -23.2% and -27.2%.

The record behind these values is PubChem BioAssay (NCATS).
